AMA1 RON2 block = qHTS for Inhibitors of AMA1-RON; Towards Development of Antimalarial Drug Lead: Primary Screen | AID 720542, 2013 | hit rate 0.2% among 360,000 | AlphaScreen AMA1-biotinylated RON2 peptide binding | Plasmodium falciparum AMA1 (3D7) - RON2 peptide interaction | Potency, µM (highest dose often 58.2 µM), without a hit: at the highest dose activity change, negative = inhibition, actives largely listed as inhibitors;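 note: 0% = vehicle wells and -100% = peptide control; nearly all actives have a fitted effect of over 45% in size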
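AMA1 (3D7) with his tag at 25 nM final met compounds first, then biotinylated RON2 peptide at 25 nM; detection used donor plus acceptor beads, 10 µg/mL apiece, read by AlphaScreen after 30 min at room temperature.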
Sm TGR block = qHTS Assay for the Inhibitors of Schistosoma Mansoni Peroxiredoxins. hit rate 3% among 360,000. AID 485364, 2010. purified TGR, DTNB reduction, TNB absorbance 405 nm. Schistosoma mansoni thioredoxin glutathione reductase (TGR), Q962Y6. Potency, µM (highest dose often 114 µM), for the others: at the top dose activity change, negative = inhibition, actives largely listed as inhibitors; note: % is set by controls: 0 for no effect and ±100 for the full control effect; nearly all actives have a fitted effect of over 60% in size
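First, TGR (20 nM dispensed) and NADPH were mixed with compound. Second, a 15 min room-temperature incubation followed. Third, further NADPH and then DTNB were added to start the reaction. Finally, TNB absorbance was monitored kinetically.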
NS1 inh = qHTS Assay for Inhibitors of Influenza NS1 Protein Function | Potency, µM (doses to about 46.1 µM), for the others: at the top dose activity, positive = more growth | hit rate 0.4% among 270,000; calls by dose curve; note: actives are rising curves; nearly all actives have a fitted effect of over 50% in size
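Read-out: OD600 growth recovery of NS1-expressing budding yeast. Cells grown overnight at 30C in -URA glucose medium, washed, resuspended and diluted 1:100 in 2% galactose assay medium, pH 6.0. Same strain lacking NS1 served as positive control.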
Pf growth 48h = Primary qHTS for delayed death inhibitors of the malarial parasite plastid, 48 hour incubation. P. falciparum luciferase growth in erythrocytes, 48 h. Potency, µM (doses to about 28.7 µM), inactives show at the highest dose activity change, negative = inhibition, usual class: inhibitors. hit rate 5.9% among 310,000. AID 504832, 2011; note: % is set by controls: 0 for no effect and ±100 for the full control effect
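Growth was read as firefly luciferase luminescence after a 48 h, 37 C, 5% CO2 exposure of compounds to reporter-bearing P. falciparum cultures (0.1% parasitemia, 2% hematocrit final) in Albumax-supplemented RPMI 1640.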
Pf growth 96h = Primary qHTS for delayed death inhibitors of the malarial parasite plastid, 96 hour incubation | P. falciparum luciferase reporter growth, 96 h | Potency, µM (titrated, usually from 28.7 µM), for the others: at the top dose activity change, negative = inhibition, most hits filed as inhibitors | hit rate 6.9% among 320,000; note: % is set by controls: 0 for no effect and ±100 for the full control effect
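Two parasite generations (96 h, 37 C, 5% CO2) of compound exposure in infected erythrocytes (0.05% parasitemia, 2% hematocrit). Luciferase-reporter P. falciparum; decreased luminescence indicates inhibited growth, aimed at apicoplast-acting delayed death.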
An asterisk follows results filed as active; ? = inconclusive; nt = no result given; [ ] = dose if it differs, or a comment. Sampled rows, rich in hits. Any-hit rate of the full collection: about 11%. Unless noted, calls come from the whole dose curve; as a rule, active = well fitted curve in the direction sought with a large enough effect; inconclusive = small, poorly fitted or top-dose-only effect, or another doubt; inactive = no such curve, though single readings can be large; an effect the other way counts as inactive or inconclusive. Potency is the fitted concentration of half-maximal effect.

SMILES	AMA1 RON2 block	Sm TGR block	NS1 inh	Pf growth 48h	Pf growth 96h
O=S(=O)(c1ccccc1)c1nc(-c2ccco2)oc1NCCN1CCOCC1	1%	?	?	nt	30%
O=C1c2ccccc2-c2onc3ccc(NCc4ccco4)c1c23	132%	11µM*	-111%	-28%	25%
O=C(CCl)c1cc2c3c(c1)CC(=O)N3CCC2	-7%	1.6µM*	5%	?	?
CCCCCC(=O)N1CCN(CCN=CC2=C(O)CC(c3ccc(OC)c(OC)c3)CC2=O)CC1 (stereo not given)	10%	?	-12%	9%	nt
CCC(=O)Nc1nc(C)c(-c2csc(Nc3cccc(O)c3)n2)s1	-1%	-18%	11%	nt	-19%
CC(C)(C)C(=O)Nc1ccc(S(=O)(=O)N2CCC(c3nc4ccccc4[nH]3)CC2)cc1	-5%	4%	nt	13µM*	8.3µM*
COc1ccccc1CN1CC(C(=O)NCCc2ccc(C)o2)CCC1=O (stereo not given)	5%	25µM*	-10%	-18%	9.3µM*
COc1ccccc1CNC(=O)COC(=O)c1cc(-c2ccco2)nc2ccccc12	-12%	10µM*	9%	16%	nt
COc1ccc(OC)c(C2=NO[C@@](CC(=O)O)(C(=O)Nc3ccc4c(c3)OCCO4)C2)c1	15%	13µM*	-1%	12%	20%
CC1=NNC(=O)C1CC(=O)N/N=C(\C)c1cccs1 (stereo not given)	25%	1%	-2%	65%	26%
C/C(=N\OCc1nc2ccccc2c(=O)n1/N=C/c1cc([N+](=O)[O-])ccc1O)c1ccccc1	87%	35µM*	-6%	?	?
COc1cccc(NC(=O)C(=O)NCCc2csc(-c3ccc(C)cc3)n2)c1	nt	11%	nt	nt	nt
COc1ccc(CN(C)C(C)C(=O)Nc2ccc(S(=O)(=O)N3CCCCC3)cc2)cc1F (stereo not given)	-9%	2%	nt	10µM*	?
CC1(C)C(=O)OC(/C=C\c2ccccc2)C(C)(C)C1=O (stereo not given)	-12%	4%	3%	-21%[5.75 µM]	13%
O=C(O)c1cccnc1SC1CC(=O)N(c2cccc3ccccc23)C1=O (stereo not given)	nt	?	nt	12%	9%
Cc1ccccc1-n1nc(C)c2c(C(=O)NN)cc(-c3ccncc3)nc21	2%	-6%	2%	-23%	?
O=C(O)CSc1cc(NS(=O)(=O)c2ccc(Cl)cc2)c2ccccc2c1O	-22%	7.1µM*	-40%	?	?
CCOc1cc(S(=O)(=O)N2CCCC2)ccc1Cl	0%	3%	-56%	nt	12µM*
O=C(COC(=O)CCN1C(=O)c2cccc([N+](=O)[O-])c2C1=O)NCc1ccccc1	2%	79µM*	nt	383%	31%
O=C(Nc1cccc(/C=C/c2ccccn2)c1)c1ccc(-n2cncn2)c([N+](=O)[O-])c1	-6%	4%	nt	5.2µM*	4.7µM*
Oc1ccc(/C=N/N=C/c2ccc(O)c(O)c2)cc1O	?	?	15%	?	?
C(=N\Nc1nc2ccccc2[nH]1)/c1ccc2ncccc2c1	37%	10%	-2%	0.15µM*	?
COc1ccc(Cc2noc(CN(C)Cc3ccc(-n4cccn4)cc3)n2)cc1OC	-8%	-7%	-6%	-15%	2.1µM*
O=C1COc2ccc(C(=O)CCl)cc2N1	-4%	3.5µM*	0%	?	?
COc1ccc(-n2cc(CNCCN3CCOC3=O)c(-c3ccccc3Cl)n2)cc1	-9%	?	0%	-7%	?
SMILES	AMA1 RON2 block	Sm TGR block	NS1 inh	Pf growth 48h	Pf growth 96h
O=C1CC2CC1C(C(=O)O)C2C(=O)O (stereo not given)	12%	nt	nt	nt	nt
O=C(CN1C(=O)S/C(=C\c2ccccc2)C1=O)NC1CCS(=O)(=O)C1 (stereo not given)	10%	-10%	4%	26%	0%
O=C(NCCc1c[nH]c2ccccc12)/C(=C/c1ccco1)NC(=O)c1ccco1	10%	nt	1%	-1%	0.29µM*
Cc1ccc(S(=O)(=O)NC(=O)OC23COCN2COC3)cc1	nt	nt	-8%	nt	nt
NS(=O)(=O)c1ccc(-c2ccc(/C=N/NC(=O)c3ccccc3O)o2)cc1	104%	-16%	2%	?	18%
O=C(NCCc1ccccc1)C(=O)Nc1nccs1	48%	-9%	5%	92%	33%
CS(=O)(=O)Cc1ccc(C(=O)Nc2cccc(-c3nc4ccccc4[nH]3)c2)cc1	-15%	5%	-17%	-44%	8.3µM*
COc1cccc(N2CCN(C(=O)CN3C(=O)NC(C)(c4ccc5ccccc5c4)C3=O)CC2)c1 (stereo not given)	-15%	-4%	nt	?	?
Cc1cc(N2CCN(C)CC2)nc(-c2ccccc2O)n1	11%	5%	1%	?	?
O=S(=O)(c1cccc2cccnc12)N1CCN(c2ccc(F)cc2)CC1	3%	9%	-11%	-7%	15µM*
COc1ccc(S(=O)(=O)N2CCOCC2)cc1NC(=O)CN1C(=O)NC2(CCCC2)C1=O	9%	-8%	nt	-21%	5%
Cc1cccc(N2CCN(C(=O)CCCCCn3c(=S)[nH]c4ccc(N5CCOCC5)cc4c3=O)CC2)c1C	78%	-15%	16%	9.3µM*	3%
CCn1cc([N+](=O)[O-])c(C(=O)N2N=C(c3cccc4ccccc34)CC2c2ccccc2O)n1 (stereo not given)	-7%	1%	22%	9.3µM*	13µM*
Nn1cnc2scc(-c3ccco3)c2c1=O	-5%	35µM*	-15%	28%	23%
CCOc1ccc(-c2n[nH]c(C)c2Oc2ccc(OC)cc2)c(O)c1	83%	-7%	-183%	13µM*	nt
O=C(N/N=C/c1c(O)ccc2ccccc12)c1ccc(Br)o1	6%	-2%	-18%	?	3%
CCCCNC(=S)Nc1ccc(C(F)(F)F)cc1	19%	-16%	nt	?	?
COc1ccc(C2c3[nH]c4ccccc4c3CCN2C(=O)c2ccc(=O)n(C)n2)c(F)c1 (stereo not given)	0%	-10%	12%	?	-3%
CCOC(=O)C1CCN(CC(=O)Nc2c(C(=O)OC)[nH]c3ccccc23)CC1	nt	3%	-6%	nt	-8%
Cc1cc(CNC(=O)c2ccc(C)c([N+](=O)[O-])c2)c2ccccc2n1	3%	-15%	-6%	0%	?
CCN1C[C@@H]2[C@@H]3C(=O)N(Cc4ccccc4)C(=O)[C@@H]3[C@](CC)(C1=O)N2C(=O)c1ccccc1	3%	nt	nt	nt	nt
COc1cc(O)c(C(CC(=O)N2CCOCC2)c2ccc3c(c2)OCO3)c(OC)c1 (stereo not given)	-7%	-5%	3%	?	17%
CCOc1ccc(NC(=O)CCS(=O)(=O)c2ccc(Br)cc2)cc1	-2%	-30%	-1%	17%	36%
Cc1cccc(CS(=O)(=O)Cc2ccc(C(=O)O)o2)c1	0%	25µM*	-1%	3%	10%
CCCCNC(=O)CCn1nc(-c2ccccc2)ccc1=O	18%	12%	?	17%	?
COC(=O)CN(n1cnnc1)S(=O)(=O)c1ccccc1	-4%	1%	?	9%	12µM*
CCOC(=O)c1c(NC(=O)CN2C(=O)NC3(CCC(C)CC3)C2=O)sc(C)c1-c1ccc(C)cc1 (stereo not given)	?	-7%	?	7%	-3%
